According to PubChem BioAssay AID624330 (Southern Research Specialized Biocontainment Screening …, 2012):
The campaign covered roughly 340,000 compounds. About 2,100 (0.62%) were called active.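 Rule for the calls: active = first-screen hits whose inhibition reached a set limit at any dose in the follow-up dose series; inconclusive = inhibition above the set first-screen limit but never retested; inactive = the rest.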 A selection follows. Potency and affinity values are given separately.

Biological target: Rac GTPase-activating protein 1 (Homo sapiens) (UniProt Q9H0H5)
Sequence (Q9H0H5 whole entry, looked up): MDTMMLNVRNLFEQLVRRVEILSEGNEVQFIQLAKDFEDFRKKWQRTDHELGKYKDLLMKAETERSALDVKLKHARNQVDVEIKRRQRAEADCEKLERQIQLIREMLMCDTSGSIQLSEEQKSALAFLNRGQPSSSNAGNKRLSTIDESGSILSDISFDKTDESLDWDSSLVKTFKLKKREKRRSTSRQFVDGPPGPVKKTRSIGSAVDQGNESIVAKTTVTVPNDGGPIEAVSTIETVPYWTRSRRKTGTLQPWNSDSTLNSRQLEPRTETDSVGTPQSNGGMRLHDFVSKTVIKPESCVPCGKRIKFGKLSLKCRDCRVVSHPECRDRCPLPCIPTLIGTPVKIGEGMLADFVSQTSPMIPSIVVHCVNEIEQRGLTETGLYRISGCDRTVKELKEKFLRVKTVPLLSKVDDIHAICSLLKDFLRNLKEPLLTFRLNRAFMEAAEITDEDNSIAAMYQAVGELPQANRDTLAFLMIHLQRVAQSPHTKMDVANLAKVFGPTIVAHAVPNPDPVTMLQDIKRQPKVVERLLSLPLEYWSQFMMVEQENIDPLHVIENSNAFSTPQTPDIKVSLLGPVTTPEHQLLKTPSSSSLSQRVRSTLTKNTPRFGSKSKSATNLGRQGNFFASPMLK
Test: MgcRacGAP GTPase-activating activity inhibitors, confirmation, biochemical, ADP Hunter fluorescence, primary and confirmatory (AID 624330);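 note: fluorescence reports GDP produced by GAP-driven GTP hydrolysis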
Settings: MgcRacGAP-stimulated Rac1 GTP hydrolysis, at 30 µM, hits give high values, GST-tagged Rac1 F28L mutant substrate

inhibition, inactive:
O=C(NNC(=O)c1cccc(C(F)(F)F)c1)c1ccncc1 8.11%
Cc1cc(SCC(=O)Nc2ccc(O)cc2)n2ncc(-c3ccccc3)c2n1 4.14%
CC1(C)N=C(SCC(=O)Nc2ccc(Cl)cc2)C(c2ccc(Cl)cc2)=N1 2.66%
COc1cc(C(=O)NNC(=O)c2cc(=O)[nH]c3ccccc23)cc(OC)c1OC 5.5%
COc1cc(/C=N/NC(=O)Nc2ccccc2)ccc1OC(C)=O 13.7%
CCOc1ccc(/C=N/NC(=O)Nc2ccccc2)cc1 10.7%
CCN(CC)S(=O)(=O)c1ccc(OC)c(NC(=O)c2cn(CC)c3nc(C)ccc3c2=O)c1 7.32%
CCOC(=O)COc1cccc2c(=O)n(CC(N)=O)ccc12 3.81%
COc1ccc(C=C2NC(=S)NC2=O)cc1 14.2%
CCOc1ccc(/C=C2\NC(=S)NC2=O)cc1 -0.61%
COC(=O)Cc1ccc(NC(C)=O)cc1 3.66%
CC(=O)Nc1ccc(OC(=O)c2ccc(Cl)cc2)cc1 -3.42%
CCOC(=O)/C(=C/Nc1ccc(F)c(F)c1)[N+](=O)[O-] -8.37%
Cc1cc(C)c2[nH]c(=O)c(C(c3nnnn3C(C)(C)C)N3CCN(C(=O)c4ccco4)CC3)cc2c1 (stereo not drawn) 1.84%
Nc1ccc(-c2cnc(-c3ccc(N)cc3)nc2)cc1 9.16%
Nc1ccc(-c2nnc(-c3ccc(N)cc3)o2)cc1 12.9%
CC(=O)c1ccc(N=Nc2ccc(N)cc2)cc1 0.6%
Cc1cc(N(C)C)ccc1N=Nc1ccc2ncccc2c1 3.61%
Nc1ccc(CCc2ccc(N)cc2)cc1 13.9%
Nc1ccc(SC(F)(F)F)cc1 -3.64%
Nc1ccc(Sc2ccc([N+](=O)[O-])cc2)cc1 7.67%
CN(C)c1ccc(N=Nc2ccccc2Br)cc1 8.09%
Cc1ccccc1C(=O)OCC(=O)Nc1cccc(S(=O)(=O)N2CCCCC2)c1 11.7%
CN(C)S(=O)(=O)c1ccc(Cl)c(NC(=O)COc2ccccc2[N+](=O)[O-])c1 6.09%
CCN(CC1CCCO1)C(=O)c1cc(COc2ccc(OC)cc2Cl)on1 (stereo not drawn) -11.4%
C[C@H](CO)N1C[C@H](C)[C@@H](CN(C)C(=O)Nc2ccccc2)Oc2c(NS(=O)(=O)c3ccc(F)cc3)cccc2C1=O 3.18%
Cc1ccc(OCC(=O)Nc2ccc3oc(=O)ccc3c2)cc1 4.26%
O=C(Cc1ccsc1)N1CCN(S(=O)(=O)c2cccc(F)c2)CC1 -3.87%
CC1Cc2ccccc2N1C(=O)CN1CCCCC1 (stereo not drawn) 2.91%
CCN1CCN(CC(=O)N2c3ccccc3CC2C)CC1 (stereo not drawn) 22.6%
CN(Cc1cccc(F)c1)C(=O)C1CC(=O)N(c2ccc3c(c2)OCCO3)C1 (stereo not drawn) 4.27%
Cc1c(Cl)ccc(S(=O)(=O)N2CCN=C2c2ccccc2)c1Cl 4.68%
Cc1cc(Cl)cc2sc(NC(=O)C3CC3)nc12 5.72%
Cc1cc(Cl)cc2sc(NC(=O)c3ccco3)nc12 5.28%
CCS(=O)(=O)CCSc1nc2ccccc2o1 -5.63%
C/C(O)=C\c1nc2ccccc2oc1=O 18.1%
CCCCCN1C(C)=CC(=C(C#N)C#N)C=C1C 9.16%
Cc1cccc2sc(N(CCN(C)C)C(=O)c3ccc4ccccc4c3)nc12 5.08%
O=c1[nH]cc(S(=O)(=O)N2CCN(c3ccc(F)cc3)CC2)c(=O)[nH]1 2.66%
Cc1cc(C(=O)Nc2nccs2)c2cc(F)ccc2n1 4.04%
O=C(CNCc1ccco1)Nc1cc(S(=O)(=O)N2CCOCC2)ccc1N1CCCC1 24.8%
Cc1ccc(S(=O)(=O)N2CCOCC2)cc1C(=O)NCc1cccnc1 5.2%
Cc1ccc(S(=O)(=O)N2CCOCC2)cc1NC(=O)CNCc1ccccc1Cl 8.04%
Cc1ccc(S(=O)(=O)N2CCCCC2)cc1NC(=O)c1ccco1 15.5%
O=C(COC(=O)c1ccco1)Nc1cccc(S(=O)(=O)N2CCCCC2)c1 0.12%
O=C(Nc1cccc(S(=O)(=O)N2CCCCC2)c1)c1ccco1 -7.5%
COc1ccc(CNC(N)=O)cc1OC 5.81%
CN(C)S(=O)(=O)c1ccc(NC(=O)CN2C(=O)NC3(CCCC3)C2=O)cc1 4.79%
CCCN(C(=O)c1c(CC)noc1C)c1c(N)n(Cc2ccccc2)c(=O)[nH]c1=O 7.17%
CC1(NC(=O)N2CCCCC2)CCS(=O)(=O)C1 (stereo not drawn) 6.45%
O=C1CC(c2ccc(F)cc2)CC(O)=C1C=NCCN1CCNCC1 (stereo not drawn) 10.7%
COc1ccc(-c2csc3ncnc(N4CCN(c5ccccc5OC)CC4)c23)cc1 8.39%
O=C(OCC(=O)N1CCN(C(=O)c2ccco2)CC1)c1ccc(Cl)nc1 2.2%
COCCNC(=O)c1ccc(N2CC3CC(C2)c2cccc(=O)n2C3)c(NC(=O)c2cc(OC)cc(OC)c2)c1 (stereo not drawn) 10.3%
COc1ccc(CNC(=O)C2CCC(=O)N(CC3CCCCC3)C2)cc1 (stereo not drawn) 8.55%
O=C(NN1C(=O)c2ccccc2NC1c1ccc([N+](=O)[O-])o1)c1ccc(Br)cc1 (stereo not drawn) 5.26%
O=C(Cn1c(NCCO)nc2ccccc21)NCCc1ccccc1 0.41%
Nc1nnc(SCC(=O)N2CCN(c3ccccc3)CC2)s1 2.87%
Cc1nc(Cc2ccccc2)sc1CC#N -3.31%
CC(C)CC(NC(=O)C(Cc1ccc(OCc2ccccc2)cc1)NC(=O)OC(C)(C)C)C(N)=O (stereo not drawn) 10.6%
Cc1csc(NC(=O)CSc2nc(C)cs2)n1 3.74%
COc1ccc(CC(=O)Nc2nc(C)cs2)cc1 12%
COc1ccc(-n2nnnc2SCC(=O)N2CCN(C(=O)c3ccco3)CC2)cc1OC 7.68%
